# Measured values published in PubChem BioAssay (NCATS).
# Inconclusive results are not listed. Values without a mark were called inactive. The source made the active and inactive calls. The call rests on the fitted dose curve; in most records, active means well fitted inhibition curve with a large enough effect; inconclusive means small, poorly fitted or top-dose-only effect; inactive means no such curve, though single readings can be large or run the other way.
# Target: Thioredoxin reductase 1, cytoplasmic (Rattus norvegicus) (UniProt O89049)
# Sequence (O89049 whole entry, looked up): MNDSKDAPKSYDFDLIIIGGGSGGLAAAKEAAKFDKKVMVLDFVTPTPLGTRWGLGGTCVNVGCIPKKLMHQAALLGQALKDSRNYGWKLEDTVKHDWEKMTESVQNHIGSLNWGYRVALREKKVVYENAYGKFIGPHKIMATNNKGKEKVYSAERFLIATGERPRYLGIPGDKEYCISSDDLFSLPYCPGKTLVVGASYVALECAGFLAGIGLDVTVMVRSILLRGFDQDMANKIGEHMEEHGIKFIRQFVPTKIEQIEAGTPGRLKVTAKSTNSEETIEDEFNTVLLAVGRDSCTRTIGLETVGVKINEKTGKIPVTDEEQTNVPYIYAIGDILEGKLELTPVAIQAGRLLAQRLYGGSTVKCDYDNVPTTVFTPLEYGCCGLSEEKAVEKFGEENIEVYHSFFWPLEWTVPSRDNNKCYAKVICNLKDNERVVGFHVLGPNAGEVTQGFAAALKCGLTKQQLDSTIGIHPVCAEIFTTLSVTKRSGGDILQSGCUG
# Assay: qHTS Assay for Inhibitors of Mammalian Selenoprotein Thioredoxin Reductase 1 (TrxR1) (AID 488773); further: nearly all actives have a fitted effect of over 40% in size
# Conditions: purified TrxR1 enzyme activity; Potency: inhibition; series mostly up to 57.1 µM; activity change, negative = inhibition: at the top concentration
# Source text: The selenoprotein thioredoxin reductase (TrxR; EC 1.8.1.9) is a FAD containing homodimeric pyridine nucleotide-disulfide oxidoreductase with many cellular roles. Together with NADPH and its prime substrate thioredoxin (Trx), the enzyme forms the core of the Trx system. The mammalian Trx system exerts a wide spectrum of functions including redox regulation, antioxidant defense, regulation of transcription factors as well as support of cell growth and replication. Many of these functions involve the reduction of Trx, which may subsequently reduce a number of different substrates including ribonucleotide reductase, peroxiredoxins or NFkB. Mammalian TrxR itself also has a broad substrate specificity, reducing both protein and non-protein substrates, including low molecular weight compounds such as dehydroascorbate, lipoic acid, ubiquinone, and juglone. In addition, several drugs in clinical use for anticancer treatment are indeed known to target TrxR1.
# This BioAssay is a validation of an NADPH fluorescence-based, dual-purpose qHTS rTrxR1 assay designed to find potential inhibitors and substrates of rTrxR1. For this particular BioAssay, actives are potential inhibitors. See related BioAssay for substrate data deposition.
# Assay protocol: 2 uL of reagents (buffer in column 4 as negative control and 90 nM rTrxR1 in columns 1-3 and 5-48) were dispensed into Greiner black solid-bottom 1,536-well assay plates, followed by 1 uL of NADPH (400 uM final concentration) to each well. The plates were centrifuged at 1000 rpm for 15 seconds and subsequently incubated for 5 min at room temperature (~22 deg C) to allow for rTrxR1 reduction. Compounds (23 nL) were then transferred via Kalypsys pin tool equipped with 1536-pin array (10 nL slotted pins, V&P Scientific, San Diego, CA). In addition, a duplicate 2-fold serial dilution of the control compounds auranofin, a known gold-based TrxR1 inhibitor, and juglone (5-hydroxy-1,4-naphthoquinone), a natural TrxR1 substrate, were pin-transferred to columns 2 and 3, respectively. After incubation for 15 min at room temperature (~22 deg C), 1 uL of selenite (400 uM final concentration) were dispensed to each well. The plate was immediately transferred to a ViewLux high-throughput CCD imager (PerkinElmer), wherein kinetic measurements of NADPH fluorescence (Ex 340 nm, Em 450 nm) were acquired (8 minute kinetic read, see Table 1). Read 1 was utilized to assess the capacity of a compound to serve as an rTrxR1 substrate, i.e. a decrease in NADPH fluorescence compared to the no-compound background is an indication of a substrate behavior for that particular compound. For inhibitory activity of a compound, delta values, computed as the difference in fluorescence intensity between the first and last reads of an 8-minute time kinetic window, were used. All reagents were diluted in an assay buffer consisting of 50 mM Tris-HCl, pH 7.5, 2 mM EDTA, and 0.01% Tween-20.
# Throughout the screen, reagent bottle and all liquid lines were made light-tight to minimize reagent degradation. All screening operations were performed on a fully integrated robotic system (Kalypsys, San Diego, CA) containing one RX-130 and two RX-90 anthropomorphic robotic arms (Staubli, Duncan, SC). Library plates were screened starting from the lowest and proceeding to the highest concentration, and a 'double-pinning' step of the highest concentration was required to access higher concentrations of compounds. Vehicle-only plates, with DMSO being pin-transferred to the columns 5-48, were inserted uniformly at the beginning and the end of each library in order to monitor and record any shifts in the background, which can be affected by reagent dispensers or loss in enzyme activity over time. Screening data were corrected, normalized, and concentration-effect relationships were derived by using publicly-available curve fitting algorithms developed in-house (http://ncgc.nih.gov/pub/openhts).
# On the % scale 0 is the no-effect control and ±100 the full control effect; potency means the concentration at half of the fitted maximal effect.
SMILES,"activity change, negative = inhibition [%]",Potency
C=CCN1CCC23c4c5ccc(O)c4O[C@H]2C(=O)CC[C@@]3(O)C1C5 (stereo not given in full),1.4,
c1ccc2cc(CC3=NCCN3)ccc2c1,1.73,
NNC(N)=O,-11.6,
C=CCN1CC[C@]23c4c5ccc(O)c4O[C@@H]2/C(=N/N=C2\CC[C@@]4(O)C6Cc7ccc(O)c8c7[C@@]4(CCN6CC=C)[C@@H]2O8)CC[C@@]3(O)C1C5,,11.9 µM (active)
CC(N)Cc1c[nH]c2ccc(O)cc12 (stereo not given),-8.88,
NC(N)=Nc1ccc2[nH]c3c(c2c1)C[C@@]1(O)[C@H]2Cc4ccc(O)c5c4[C@@]1(CCN2CC1CC1)[C@H]3O5,,26.7 µM (active)
CC(C)(C)c1cc(C=C(C#N)C#N)cc(C(C)(C)C)c1O,,16.8 µM (active)
Cc1cc([C@@H]2CCCN2C)on1,9.38,
N[C@@H](Cn1oc(=O)[nH]c1=O)C(=O)O,3.51,
CCNC(=O)[C@H]1O[C@@H](n2cnc3c(N)ncnc32)[C@H](O)[C@@H]1O,-4.06,
CCCn1c(=O)c2[nH]c(C3CCCC3)nc2n(CCCOC(=O)c2ccc(S(=O)(=O)F)cc2)c1=O,6.52,
CN1C2CCC1CC(OC(c1ccccc1)c1ccccc1N)C2 (stereo not given),-4.64,
O=C(O)c1cc[c]([Hg][Cl])cc1,,0.299 µM (active)
NC(=O)c1ccc(OCC(O)CN2CC=C(c3ccc(F)cc3)CC2)cc1 (stereo not given),1.78,
COc1ccc2c(c1)/C(=C/c1cnc[nH]1)C(=O)N2,-24.2,
O=C1CC[C@@]2(O)C3Cc4ccc(O)c5c4C2(CCN3CC2CC2)[C@H]1O5 (stereo not given in full),-14.4,
CO[C@H]1CC=C2CCN3CCC4=C(CC(=O)OC4)[C@]23C1,28.4,
O=S1(=O)N(CCN2CC=C(c3c[nH]c4cc(F)ccc34)CC2)c2cccc3c2N1CCC3,0.777,
CCCCCCC(C)(C)c1ccc([C@@H]2C[C@H](O)CC[C@H]2CCCO)c(O)c1,-9.68,
CCCN1CC[C@@H]2c3cc(O)ccc3CC[C@@H]21,-4.71,

SMILES,"activity change, negative = inhibition [%]",Potency
COc1ccc2[nH]cc(CCN)c2c1,3.61,
OC1CCCCC1N1CCC(c2ccccc2)CC1 (stereo not given),-7.45,
CCN1C[C@@]2(COC)C3[C@@H](OC)C4[C@@H]1C3([C@@H]1C[C@]3(O)[C@H](OC(=O)c5ccccc5)[C@@H]1[C@]4(OC(C)=O)[C@@H](O)[C@@H]3OC)[C@H](OC)C[C@H]2O,-1.38,
COC(=O)N1CCN(C(=O)Cc2ccc(Cl)c(Cl)c2)C(CN2CCCC2)C1 (stereo not given),2.97,
C=CCN1CCc2cccc3c2[C@H]1Cc1ccc(O)c(O)c1-3,,5.97 µM (active)
C[C@H](N)CN1CCc2ccc(Br)cc21,-0.921,
NC(=O)c1cc(N2CC2)c([N+](=O)[O-])cc1[N+](=O)[O-],-18.1,
C=CCN1C[C@@H](C)N([C@H](c2ccc(C(=O)N(CC)CC)cc2)c2cccc(OC)c2)C[C@@H]1C,-7.48,
C[N+](C)(C)CC#CCOC(=O)Nc1cccc(Cl)c1,,21.2 µM (active)
Clc1cc(I)cc(Cl)c1NC1=NCCN1,2.4,
CCCN(CCC)CCc1c[nH]c2ccc(C(N)=O)cc12,-0.91,
COc1ccc2c(c1)C13CCCCC1C(C2)N(C)CC3 (stereo not given),-7.59,
CN(N=O)c1ccc(O)c(O)c1,,0.947 µM (active)
C/C(O)=C(\C#N)C(=O)Nc1cc(Br)ccc1Br,-15,
CCCN(CCC)[C@@H]1CCc2cccc(O)c2C1,-10.9,
OCc1cnc[nH]1,-6.63,
O=c1c2ccccc2[se]n1-c1ccccc1,-1.24,
CN(N=O)c1cc(O)ccc1O,,0.752 µM (active)
CN1CCc2cccc(Cl)c2CC1,-4.61,
O=[N+]([O-])c1ccc2nc(N3CCNCC3)ccc2c1,-13.5,
